Data taken from PMC9911399, “Two distinct binding modes provide the RNA-binding protein RbFox with extraordinary sequence specificity”.
Changes are numbered by the printed parent chain; changes in the protein carry UniProt numbers. Over roughly 16,000 sequences, “ka relative to ugcaugu” has its median near 0.0091; the highest 2% begin near 0.032. The entries come from a sample that favours the highest values as a whole.

T1: RBFOX1 RRM (Homo sapiens, UniProt Q9NWB1 109-208)
T1 sequence: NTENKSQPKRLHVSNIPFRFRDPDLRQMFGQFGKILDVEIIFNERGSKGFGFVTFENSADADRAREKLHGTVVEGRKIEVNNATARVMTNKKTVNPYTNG

B1: UCAGACC (DNA:RNA)
RNA: GGGAGACCGGAAUUCAGAUUGUCCUCAGACCUUAAAUCCCGUCGUAGCCACCA
DNA 1: CAATCTGAATTCCGGTCTCCC
DNA 2: TGGTGGCTACGACGGGATT
B2: UGAGCUA (DNA:RNA)
RNA: B1 RNA with C26G, A29C, C30U, C31A
DNA 1: CAATCTGAATTCCGGTCTCCC
DNA 2: TGGTGGCTACGACGGGATT
B3: UAGAGGG (DNA:RNA)
RNA: B1 RNA with C26A, A27G, G28A, A29G, C30G, C31G
DNA 1: CAATCTGAATTCCGGTCTCCC
DNA 2: TGGTGGCTACGACGGGATT
B4: AACACAA (DNA:RNA)
RNA: GGGAGACCGGAAUUCAGAUUGUCCAACACAAUUAAAUCCCGUCGUAGCCACCA
DNA 1: CAATCTGAATTCCGGTCTCCC
DNA 2: TGGTGGCTACGACGGGATT
B5: GAGAUCC (DNA:RNA)
RNA: B4 RNA with A25G, C27G, C29U, A30C, A31C
DNA 1: CAATCTGAATTCCGGTCTCCC
DNA 2: TGGTGGCTACGACGGGATT
B6: UCUGUUC (DNA:RNA)
RNA: B1 RNA with A27U, A29U, C30U
DNA 1: CAATCTGAATTCCGGTCTCCC
DNA 2: TGGTGGCTACGACGGGATT
B7: GAGGGGG (DNA:RNA)
RNA: B4 RNA with A25G, C27G, A28G, C29G, A30G, A31G
DNA 1: CAATCTGAATTCCGGTCTCCC
DNA 2: TGGTGGCTACGACGGGATT
B8: UGGCUUG (DNA:RNA)
RNA: B1 RNA with C26G, A27G, G28C, A29U, C30U, C31G
DNA 1: CAATCTGAATTCCGGTCTCCC
DNA 2: TGGTGGCTACGACGGGATT
B9: UGGCGUG (DNA:RNA)
RNA: B1 RNA with C26G, A27G, G28C, A29G, C30U, C31G
DNA 1: CAATCTGAATTCCGGTCTCCC
DNA 2: TGGTGGCTACGACGGGATT
B10: UGGCUGG (DNA:RNA)
RNA: B1 RNA with C26G, A27G, G28C, A29U, C30G, C31G
DNA 1: CAATCTGAATTCCGGTCTCCC
DNA 2: TGGTGGCTACGACGGGATT
B11: UUGCUGG (DNA:RNA)
RNA: B1 RNA with C26U, A27G, G28C, A29U, C30G, C31G
DNA 1: CAATCTGAATTCCGGTCTCCC
DNA 2: TGGTGGCTACGACGGGATT
B12: UGGCGUC (DNA:RNA)
RNA: B1 RNA with C26G, A27G, G28C, A29G, C30U
DNA 1: CAATCTGAATTCCGGTCTCCC
DNA 2: TGGTGGCTACGACGGGATT
B13: GGCUGGU (DNA:RNA)
RNA: B4 RNA with A25G, A26G, A28U, C29G, A30G, A31U
DNA 1: CAATCTGAATTCCGGTCTCCC
DNA 2: TGGTGGCTACGACGGGATT
B14: UGGCUUC (DNA:RNA)
RNA: B1 RNA with C26G, A27G, G28C, A29U, C30U
DNA 1: CAATCTGAATTCCGGTCTCCC
DNA 2: TGGTGGCTACGACGGGATT
B15: GCUGGUU (DNA:RNA)
RNA: B1 RNA with U25G, A27U, A29G, C30U, C31U
DNA 1: CAATCTGAATTCCGGTCTCCC
DNA 2: TGGTGGCTACGACGGGATT
B16: UGGCGUA (DNA:RNA)
RNA: B4 RNA with A25U, A26G, C27G, A28C, C29G, A30U
DNA 1: CAATCTGAATTCCGGTCTCCC
DNA 2: TGGTGGCTACGACGGGATT
B17: CGGCUGG (DNA:RNA)
RNA: GGGAGACCGGAAUUCAGAUUGUCCCGGCUGGUUAAAUCCCGUCGUAGCCACCA
DNA 1: CAATCTGAATTCCGGTCTCCC
DNA 2: TGGTGGCTACGACGGGATT
B18: UCCUGGC (DNA:RNA)
RNA: B1 RNA with A27C, G28U, A29G, C30G
DNA 1: CAATCTGAATTCCGGTCTCCC
DNA 2: TGGTGGCTACGACGGGATT
B19: GUGCUGG (DNA:RNA)
RNA: B17 RNA with C25G, G26U
DNA 1: CAATCTGAATTCCGGTCTCCC
DNA 2: TGGTGGCTACGACGGGATT
B20: GCUAGGA (DNA:RNA)
RNA: B4 RNA with A25G, A26C, C27U, C29G, A30G
DNA 1: CAATCTGAATTCCGGTCTCCC
DNA 2: TGGTGGCTACGACGGGATT

Target: T1, RBFOX1 RRM
Assay: EMSA; HiTS-Eq, 1 nM pool, 10 min; buffer printed only for the single-RNA assays: 10 mM Tris pH 7.5, 150 mM NaCl, 3.4 mM EDTA, 0.001% NP-40, 30 C
Details: tags: His6 N-terminal (pET28a); label: 5' 32P
Method in brief: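 Purified RbFox RRM, wild type or mutant, was incubated for 10 min in 50 µL with 1 nM of a 5′-radiolabelled RNA pool carrying 7 randomized nucleotides, whose flanks were annealed to DNA oligonucleotides, over a series of increasing protein concentrations. Unbound RNA was resolved on 8% native PAGE, cut out, reverse-transcribed, barcoded by PCR and sequenced on an Illumina HiSeq 2500. Relative association constants were derived from changes in read counts for each RNA species versus the control reaction and normalised to the cognate motif.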

With B1 as the binder, how does the binding signal read?
The binding signal was 0.00454 KA relative to UGCAUGU.

Which binding signal does the source give for B2 here?
The binding signal was 0.015 KA relative to UGCAUGU.

How did the binding signal turn out when B3 was run?
Its binding signal is 0.00669 KA relative to UGCAUGU.

Which binding signal does the source give for B4 here?
The binding signal was 0.00155 KA relative to UGCAUGU.

How did the binding signal turn out when B5 was run?
Its binding signal is 0.0136 KA relative to UGCAUGU.

For B6, which binding signal is on record?
Its binding signal is 0.0184 KA relative to UGCAUGU.

With B7 as the binder, how does the binding signal read?
The binding signal was 0.0168 KA relative to UGCAUGU.

Which binding signal does the source give for B8 here?
Its binding signal is 0.0526 KA relative to UGCAUGU.

With B9 as the binder, how does the binding signal read?
The binding signal was 0.0332 KA relative to UGCAUGU.

B10 was tested. Which binding signal did it give?
Its binding signal is 0.0415 KA relative to UGCAUGU.

With B11 as the binder, how does the binding signal read?
Its binding signal is 0.0302 KA relative to UGCAUGU.

How did the binding signal turn out when B12 was run?
Its binding signal is 0.0251 KA relative to UGCAUGU.

How did the binding signal turn out when B13 was run?
Its binding signal is 0.0324 KA relative to UGCAUGU.

B14 was tested. Which binding signal did it give?
Its binding signal is 0.0201 KA relative to UGCAUGU.

For B15, which binding signal is on record?
Its binding signal is 0.0289 KA relative to UGCAUGU.

B16 was tested. Which binding signal did it give?
Its binding signal is 0.0143 KA relative to UGCAUGU.

B17 was tested. Which binding signal did it give?
The binding signal was 0.0236 KA relative to UGCAUGU.

With B18 as the binder, how does the binding signal read?
Its binding signal is 0.0109 KA relative to UGCAUGU.

B19 was tested. Which binding signal did it give?
The binding signal was 0.0295 KA relative to UGCAUGU.

B20 was tested. Which binding signal did it give?
The binding signal was 0.00693 KA relative to UGCAUGU.
